Pf Dd2 growth: inhibitors of Plasmodium falciparum Dd2 growth; P. falciparum Dd2 growth, SYBR Green, 72 h; Potency, µM (top dose mostly 28.9 µM), for the others: at the highest dose activity, negative = inhibition, hits mostly inhibitors; actives 4.3% (n = 120,000); active means well fitted inhibition curve with a large enough effect;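 further: plate controls were DMSO vehicle for no effect and reference drug for full effect; nearly all actives have a fitted effect of over 65% in size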
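Readout: SYBR Green fluorescence, 485 nm excitation, 535 nm emission, after ~16 h lysis at 37C. Before that, Dd2-infected red cells (2.5% hematocrit) grew 72 h with compound, 29 uM top final concentration.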
The depositor's hits bear a star; i = inactive; [ ] = another dose, or the depositor's remark. Shown is part of a subset that was picked to be rich in hits. Potency means the concentration at half of the fitted maximal effect.

SMILES	Pf Dd2 growth
Cc1ccc(OCc2nc(C3CN(C(=O)C4CCCO4)C3)no2)cc1 (stereo not drawn)	7.5%
O=C([C@@H]1C[C@H](Oc2cccnc2)CN1C(=O)c1ccccn1)N1CCCC1	11.2%
NC(=O)c1ccc(-c2nc3c([nH]2)CN(c2ncnc4ccsc24)CC3)cc1	10µM*
COc1ccc(-n2nc(C(=O)Nc3ccc(Br)cc3C)c3c4ccccc4n(C)c3c2=O)cc1	44.2%
C#CCSc1nc(-c2ccccc2)cc(-c2ccccc2)c1C#N	5.9%[0.594 µM]
Cc1ccc(C(=O)Nc2ccc3c(N4CCCCC4)ncnc3c2)cc1F	6.31µM*
Cc1ccc(NC(=O)NCC2CCN(Cc3cccc(Cl)c3)CC2)cc1Cl	10µM*
CNC(=O)[C@@H]1CN(S(=O)(=O)c2cnc[nH]2)C[C@H]1c1nc(C)no1	9.3%
Cc1ccc(NC(=O)C(=O)NCC(c2cccnc2)N2CCN(Cc3ccccc3)CC2)cc1 (stereo not drawn)	80.8%[0.594 µM]
CCCCCNc1ncnc2c1CN(c1ccccc1F)C(=O)CN2C	8.9%
CC1=C[C@@H](CNCCN(C)C)[C@H](C(C)C)C[C@H]1Cc1nnc(-c2ccc(C)cc2)o1	2.24µM*
COC(=O)CNC(=O)C1CN(S(=O)(=O)c2cccnc2)CC12CCCCC2 (stereo not drawn)	-1.6%
Cc1nc(C)c(CC(=O)NC2CCCN(C3CCCCCC3)C2)c(=O)[nH]1 (stereo not drawn)	-15.4%
COC(=O)[C@@H](C)NC(=O)[C@H]1CN(C(=O)c2cccnc2)CCN1C(=O)NC1CCCCC1	14.1%
COc1cc(F)ccc1-c1cc(-c2c(C)noc2C)cc2c1C(=O)N(C)C2	i
CN(C)C[C@@H]1CN(Cc2ccncc2)C[C@H]1NC(=O)c1cccc(C#N)c1	9.1%
Cc1ccc2nc(-c3ccccn3)c(Nc3ccccc3C)n2c1	8.91µM*
CCOC(=O)N1CCc2c(sc3c2c(=O)n(-c2ccc(Cl)cc2)c(=O)n3Cc2cccc(C)c2)C1	-6.5%
COC[C@@H]1CN(Cc2ccc(F)c(F)c2)C[C@H]1C(=O)NC1CC1	-30.0%
Cc1ccc(S(=O)(=O)N2CCC(CC(=O)NCc3ccccc3)C2)cc1F (stereo not drawn)	i
CCOc1cccc(-c2nc(C3CCOC3)no2)c1 (stereo not drawn)	14.9%
COc1ccc(C2Cn3nnc(C(=O)N4CCC(C(=O)NC5CCCCCCC5)CC4)c3CO2)cc1 (stereo not drawn)	-17.4%
CCN(CC)C(=O)c1sc2c(c1C)c(=O)n(CCc1ccccc1)c(=O)n2Cc1ccc(F)cc1Cl	10µM*
CCn1cc(C(=O)N2CCN(c3ccccc3OC)CC2)c2cc(OC)c(OC)cc2c1=O	-8.6%
COc1ccccc1C(=O)NC1CCN(c2ccc(C)cc2)C1=O (stereo not drawn)	-8.5%
SMILES	Pf Dd2 growth
CCOC(=O)c1ccc(Nc2nc(C(=O)OCC)nc3ccccc23)cc1	i
O=C(NC1CCCN(c2cc(-c3ccccc3)[nH]n2)C1)c1cccc(Br)c1 (stereo not drawn)	-8.6%
CC(=O)NC1(C)CCN(Cc2ccc(-c3ccc([S+](C)(=O)[O-])cc3)cc2)C1 (stereo not drawn)	i
CCCc1noc(-c2cn(C3CCN(C(=O)c4ccc(OC)c(F)c4)CC3)nn2)n1	-13.4%
CN1C[C@@H](NC(=O)c2ccc(F)cc2)C[C@H]1c1nc(-c2ccccc2)no1	11.2µM*
Cc1cc(C)cc(NC(=O)N2CCCC(c3noc(COc4ccccc4F)n3)C2)c1 (stereo not drawn)	i
CC(C)S(=O)(=O)c1oc(-c2ccc(F)cc2)nc1S(=O)(=O)c1ccccc1	6.31µM*
Cc1nc(C)c(C(=O)N2C[C@@H](Oc3ccccc3)C[C@H]2C(=O)NC2CC2)s1	-4.0%
CCc1ccc(-n2c(=O)c3c4c(sc3n(Cc3ccc(F)cc3)c2=O)CCCC4)cc1	-13.3%
O=C(NCc1ccnc2[nH]ccc12)c1ccc(C(F)(F)F)cc1	1.0%[44.1 µM]
COc1c(F)ccc(C(=O)N2CCC3(CCCNC3)C2)c1F (stereo not drawn)	3.2%
COc1ccc(CC(=O)N[C@H](C)c2onc(C)c2C(=O)O)cc1	48.6%[44.1 µM]
COCCNC(=O)c1nc2sccn2c1Br	0.6%[44.1 µM]
NC(=O)c1ccc(NC(=O)C[C@H]2NC(=O)c3ccccc3NC2=O)cc1	4.6%
O=C(NCC1(c2ccccc2F)CCCC1)C1CCN(C(=O)C2CC2)CC1	-6.5%
CC(C)CCCC1CN(C(=O)c2c(O)cccc2O)CCO1 (stereo not drawn)	0.0%
O=C1CCC2(CCCO2)CCN1Cc1ccc(C(F)(F)F)c(F)c1 (stereo not drawn)	-18.4%
CC(C)NC(=O)Cc1csc2nc(-c3ccccc3)cn12	39.7%
Cc1c(C)n(Cc2ccc(F)cc2)c2ccc(C(=O)N3CCN(c4ccc(Cl)cc4)CC3)cc12	-18.6%
C[S+](=O)([O-])N1CC2(CCN(C(=O)CCC(=O)O)C2)Cc2ccccc21 (stereo not drawn)	-5.5%
CCOC(=O)c1c(C)oc2nc(C)nc(NCc3ccccc3OCC)c12	8.91µM*
COc1cccc(-c2cc(-c3cccs3)nc3c(C)noc23)c1	i
O=C(NC1CCCC1)c1ccc(OC2CCN(CCCC(F)(F)F)CC2)c(Cl)c1	1.41µM*
CC(=O)c1ccc(NC(=O)CC2Nc3cccc4cccc(c34)NC2=O)cc1 (stereo not drawn)	-0.9%
O=C(C[C@@H]1C[C@H]2O[C@H](CNCc3ccccc3Cl)[C@@H](O)[C@H]2O1)N1CCOCC1	1.0%[44.1 µM]
SMILES	Pf Dd2 growth
Cc1cc(C(=O)NC2CCN(C(=O)N3CC4CC(C3)[C@H]3CCCC(=O)N3C4)CC2)nn1C (stereo partly drawn)	10.0%
CN(C)Cc1cn2c(=O)n(C)cc(-c3cccc(OC(F)(F)F)c3)c2n1	i
O=C(NCc1nc(-c2ccncc2)n[nH]1)[C@H]1CCC[C@H](O)C1	-2.3%
CC(C)S(=O)(=O)c1oc(-c2cccs2)nc1S(=O)(=O)c1ccc(F)cc1	10µM*
O=C(CC1COCCN1)N(CCc1c[nH]c2ccccc12)C1CCCCC1 (stereo not drawn)	8.91µM*
CC(C)SCC(=O)N1CCCC(N2CCN(c3ccc(F)cc3)CC2)C1 (stereo not drawn)	-15.9%
O=S(=O)(Cc1ccccc1)N1CCC2(CC1)CC(OCC1CC1)CCO2 (stereo not drawn)	12.1%
Cc1ccc2nc(-c3cccs3)c(Nc3ccc4c(c3)OCCO4)n2c1	15.6%
CC(=O)N1CCc2c(sc3c2c(=O)n(-c2cccc(Cl)c2)c(=O)n3Cc2ccc(F)cc2Cl)C1	11.2µM*
COC1CCN(c2ccc(C(=O)N3CCC(N4CCOCC4)CC3)cn2)CC1	-12.9%
CCCCNC(=O)Cn1nc2n(c1=O)CCN(Cc1cccc(Cl)c1)C2=O	-20.5%
CCOc1ccccc1NC(=O)C1CN(S(=O)(=O)C2CC2)CC12CCCCC2 (stereo not drawn)	i
Clc1ccc(C2Cn3nnc(-c4noc(-c5ccc6c(c5)OCO6)n4)c3CO2)cc1 (stereo not drawn)	i
Cc1cnc(C)c(-c2cc(O)c3c(c2)CN(C(=O)C2CCNC2)CCO3)n1 (stereo not drawn)	2.9%
CCOC(=O)N1CCN(Cc2cccc(OCC(O)CN3CCOCC3)c2)CC1 (stereo not drawn)	0.7%
COc1ccc(OC)c(C2CCN(C(=O)c3cc4ccccc4[nH]c3=O)C2)c1 (stereo not drawn)	-19.6%
COc1ccc(CN2C(=O)[C@@H]3C[C@@H](O)CN3C3(CN(Cc4cccc(OC)c4)C3)C2=O)cc1	i
CCCOC(=O)N1CCC2(CC1)CC(c1ccccc1)C(=O)N(C)C2 (stereo not drawn)	-16.5%
CCOC(=O)C1(Cc2ccccc2F)CCCN(C(=O)c2cccc(-n3cccn3)c2)C1 (stereo not drawn)	i
O=C(NC1CCN(c2cc(-c3ccc(Cl)cc3)[nH]n2)C1)c1ccc(Br)o1 (stereo not drawn)	12.6µM*

Source: PubChem BioAssay (National Center for Advancing Translational Sciences (NCATS))
